In the library only some 12% were active in any assay of this set; here they are far more common.
G9a inh – blocks human histone lysine methyltransferase G9a | Potency, µM (doses to about 102 µM), for the others: at the top dose activity, negative = inhibition, most hits filed as inhibitors | G9a H3K9 monomethylation, AlphaScreen, 2 h | 350,000 tested, 8.8% active | Q96KQ7; note: potency is the fitted concentration of half-maximal effect; % is set by controls: 0 for no effect and ±100 for the full control effect; nearly all actives have a fitted effect of over 75% in size
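G9a (20 nM) was preincubated 15 min with compound, then reacted 2 h at room temperature with 500 nM biotin-H3K9 peptide and 20 µM SAM. Monomethyl-H3K9 detected by AlphaScreen using anti-H3K9me1 antibody.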
HP1b binding inh – HP1-beta chromodomain-methylated histone interaction inhibition. AlphaScreen HP1-beta / biotin-H3K9me3 peptide binding. Potency, µM (doses to about 114 µM), inactives show at the highest dose activity change, negative = inhibition, actives largely listed as inhibitors. P83916. 390,000 tested, 0.56% active; note: potency is the fitted concentration of half-maximal effect; nearly all actives have a fitted effect of over 70% in size
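HP1-beta protein (50 nM final) preincubated 30 min at room temperature with biotinylated H3(1-18)K9me3 peptide (50 nM) in PBS pH 7.4, 0.01% Tween-20, then compound added for 30 min. AlphaScreen streptavidin donor/nickel chelate acceptor beads (10 ug/mL final), 30 min dark, luminescence read.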
BAZ2B inh – BAZ2B (human) inhibition | Q9UIF8 | AlphaScreen BAZ2B-H3K14Ac peptide displacement | Potency, µM (highest dose often 114 µM), without a hit: at the top dose activity change, negative = inhibition, usual class: inhibitors | 360,000 tested, 4.4% active | AID 504333; note: potency is the fitted concentration of half-maximal effect; % is set by controls: 0 for no effect and ±100 for the full control effect; nearly all actives have a fitted effect of over 60% in size
Target sequence (Q9UIF8 whole entry, looked up): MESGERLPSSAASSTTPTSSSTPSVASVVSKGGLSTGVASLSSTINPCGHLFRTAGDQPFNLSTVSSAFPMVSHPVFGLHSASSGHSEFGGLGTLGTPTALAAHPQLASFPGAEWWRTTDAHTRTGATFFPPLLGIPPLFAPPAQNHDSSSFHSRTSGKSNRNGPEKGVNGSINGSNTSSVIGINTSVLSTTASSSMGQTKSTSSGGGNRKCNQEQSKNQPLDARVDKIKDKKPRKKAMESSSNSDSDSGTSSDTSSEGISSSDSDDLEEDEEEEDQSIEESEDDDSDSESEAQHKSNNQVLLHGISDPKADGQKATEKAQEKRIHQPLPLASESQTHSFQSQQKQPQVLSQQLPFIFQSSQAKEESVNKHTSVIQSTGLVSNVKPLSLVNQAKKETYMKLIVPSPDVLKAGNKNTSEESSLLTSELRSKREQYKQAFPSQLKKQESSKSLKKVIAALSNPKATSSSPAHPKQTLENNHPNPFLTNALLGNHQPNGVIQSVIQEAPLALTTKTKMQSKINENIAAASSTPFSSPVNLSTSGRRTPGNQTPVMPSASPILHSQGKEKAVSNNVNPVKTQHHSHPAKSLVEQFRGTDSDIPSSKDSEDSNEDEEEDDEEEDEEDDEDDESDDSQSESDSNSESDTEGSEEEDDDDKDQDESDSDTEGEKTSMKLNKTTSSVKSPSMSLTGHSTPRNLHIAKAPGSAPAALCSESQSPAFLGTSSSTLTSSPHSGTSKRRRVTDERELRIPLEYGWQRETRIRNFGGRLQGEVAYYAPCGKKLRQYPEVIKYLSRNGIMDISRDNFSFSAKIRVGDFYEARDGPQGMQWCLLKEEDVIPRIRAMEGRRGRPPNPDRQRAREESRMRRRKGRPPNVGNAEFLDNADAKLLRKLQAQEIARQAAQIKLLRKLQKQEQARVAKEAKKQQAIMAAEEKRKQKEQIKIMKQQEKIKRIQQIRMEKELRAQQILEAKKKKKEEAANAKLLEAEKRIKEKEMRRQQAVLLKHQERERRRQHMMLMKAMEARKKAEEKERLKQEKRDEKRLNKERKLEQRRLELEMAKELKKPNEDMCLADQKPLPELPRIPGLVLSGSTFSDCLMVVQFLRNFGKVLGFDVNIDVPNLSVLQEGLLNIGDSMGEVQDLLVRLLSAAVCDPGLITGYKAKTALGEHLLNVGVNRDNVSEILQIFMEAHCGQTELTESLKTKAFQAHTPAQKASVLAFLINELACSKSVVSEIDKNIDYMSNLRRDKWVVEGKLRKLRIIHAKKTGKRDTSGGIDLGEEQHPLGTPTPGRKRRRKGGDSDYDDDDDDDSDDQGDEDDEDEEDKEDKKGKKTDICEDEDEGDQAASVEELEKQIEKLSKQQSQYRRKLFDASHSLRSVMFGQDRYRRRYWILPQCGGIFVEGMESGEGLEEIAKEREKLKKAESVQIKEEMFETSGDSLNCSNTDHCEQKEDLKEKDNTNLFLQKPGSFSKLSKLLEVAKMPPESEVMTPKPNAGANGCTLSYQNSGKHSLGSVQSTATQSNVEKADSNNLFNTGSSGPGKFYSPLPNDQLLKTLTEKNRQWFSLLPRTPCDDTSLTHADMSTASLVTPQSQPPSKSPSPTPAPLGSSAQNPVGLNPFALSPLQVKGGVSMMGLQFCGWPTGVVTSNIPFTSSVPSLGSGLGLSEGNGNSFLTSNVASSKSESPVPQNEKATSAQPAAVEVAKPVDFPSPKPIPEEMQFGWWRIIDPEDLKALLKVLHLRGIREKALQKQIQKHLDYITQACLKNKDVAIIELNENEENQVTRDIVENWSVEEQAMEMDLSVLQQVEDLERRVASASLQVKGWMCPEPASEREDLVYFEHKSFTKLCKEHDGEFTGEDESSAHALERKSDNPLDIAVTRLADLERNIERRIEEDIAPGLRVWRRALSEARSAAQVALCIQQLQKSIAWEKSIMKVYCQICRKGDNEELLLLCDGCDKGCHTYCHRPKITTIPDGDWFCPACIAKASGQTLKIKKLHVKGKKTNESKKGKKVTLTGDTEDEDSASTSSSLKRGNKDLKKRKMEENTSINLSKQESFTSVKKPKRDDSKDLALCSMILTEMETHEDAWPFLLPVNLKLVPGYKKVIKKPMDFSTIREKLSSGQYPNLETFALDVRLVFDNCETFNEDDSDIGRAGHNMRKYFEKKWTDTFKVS
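Protein-peptide AlphaScreen: BAZ2B 50 nM, b-H3K14Ac 50 nM, 1x PBS pH 7.4 + 0.01% Tween-20. Preincubation 30 min RT; cpd 30 min RT (top 110 uM); beads 20 min RT, light-protected.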
PI5P4Ka inh – PI5P4K alpha (human) kinase inhibition. P48426. 330,000 tested, 1.2% active. PI5P4Kalpha enzyme, ADP-Glo luminescence, 60 min; hits give low values. max response, %. AID 652105; active = max response of -50% or lower; inconclusive = between -30% and -50%; inactive = -30% or higher; note: value at the top dose of about 77 µM; % is set by controls: 0 for no effect and ±100 for the full control effect
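Compounds were pin-transferred onto PI5P4Kalpha and substrate in HEPES pH 7.4 buffer with EGTA, CHAPS and 5% DMSO. ATP (5 microM final) started the reaction, which ran 60 minutes at room temperature before ADP-Glo detection.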
JMJD2A Tudor inh – JMJD2A Tudor domain (human) inhibition. AlphaScreen JMJD2A-Tudor / H3K4me3 peptide binding. Potency, µM (titrated, usually from 114 µM), for inactives: top-dose activity change, negative = inhibition, most hits filed as inhibitors. 390,000 tested, 4.4% active. AID 504339; note: potency is the fitted concentration of half-maximal effect; % is set by controls: 0 for no effect and ±100 for the full control effect; nearly all actives have a fitted effect of over 50% in size
PLK1 PBD block – PLK1 (human) polo-box domain binding inhibition | 360,000 tested, 2.8% active | Potency, µM, for inactives: max response, negative = inhibition, most hits filed as inhibitors | P53350 | Plk1 PBD binding of FITC phosphopeptide, fluorescence polarization; note: potency is the fitted concentration of half-maximal effect; series mostly up to about 57 µM; % is set by controls: 0 for no effect and ±100 for the full control effect; nearly all actives have a fitted effect of over 65% in size
The depositor's hits bear a star; ? = inconclusive; . = not tested or not shown; ! = a repeat was not active; [ ] = dose if it differs, or a comment. Unless noted, calls come from the whole dose curve; as a rule, active = well fitted curve in the direction sought with a large enough effect; inconclusive = small, poorly fitted or top-dose-only effect, or another doubt; inactive = no such curve, though single readings can be large; an effect the other way counts as inactive or inconclusive.

SMILES	G9a inh	HP1b binding inh	BAZ2B inh	PI5P4Ka inh	JMJD2A Tudor inh	PLK1 PBD block
CC1CCC(C(C)C)C(OC(=O)c2ccccc2N)C1 (centres undefined)	95.1%[59 µM]	.	.	.	.	.
Cc1cc(/C=C2\C(=O)NC(=O)N(c3ccc(Cl)cc3)C2=O)c(C)n1-c1cccc(C(=O)O)c1	-6.5%[2.33 µM]	-2.5%	-38.8%	?	?	26.7µM*
C=CC[C@]1(O)CCC2C3CCC4=CCCCC4C3CCC21C (some centres undefined)	36.4%[59 µM]	.	.	.	.	.
Cc1cc(-c2n[nH]c(=S)n2CC(C)C)cs1	3.16µM*	?	-5.0%	-4.4	5.62µM*	-25.0%
CCOC(=O)c1c(-n2c(C)cc(/C=C3/C(=O)NC(=O)N(CC)C3=O)c2C)sc2c1CCCC2	.	25.8%	.	-16.7	-18.9%	?
Cc1cccc(OCCn2c(=O)oc3ccc(C)cc32)c1	194.9%	171.6%	14.5%	9.4	130.3%	-9.0%
COc1ccc(CN2C(=O)CC(=O)NC2=S)cc1	70.8µM*	30.2%	?	?	-10.7%	-16.8%
C=CCN1CCc2cccc3c2[C@H]1Cc1ccc(O)c(O)c1-3	0.532µM*	35.5µM*	?	-11.1	15.8µM*	37.7µM*
Cc1ccc(N2C(=O)NC(=O)/C(=C\c3cc(C)n(-c4sc5c(c4C#N)CCCC5)c3C)C2=O)cc1	?	-14.1%	?	?	?	0.597µM*
O=c1[nH]c(=S)n(-c2ccccc2)c(O)c1/C=N/N1CCCCC1c1cccnc1 (centres undefined)	8.91µM*	39.6%	?	-2.8	-11.2%	-11.1%
C[N+]1(CC(COCc2ccccc2)OC(=O)Cc2ccccc2)CCOCC1 (centres undefined)	8.91µM*	-18.1%	-6.4%	6.8	?	-26.2%
O=c1c2ccccc2nc(CN2CCOCC2)n1-c1ccccc1F	?	46.0%	-15.1%	-5.8	-14.5%[57.1 µM]	-9.4%
Cc1[nH]n(-c2ccccc2)c(=O)c1C(c1cccc([N+](=O)[O-])c1O)c1c(C)[nH]n(-c2ccccc2)c1=O	44.7µM*	?	31.6µM*	-9.8	50.1µM*	8.44µM*
CC(C)(C)C(=O)Cn1c(NCCCl)nc2ccccc21	39.8µM*	31.6%	-21.5%	7.0	-10.3%	-13.8%
CCN(CC)C(=O)c1c(C)[nH]c(=S)c(C#N)c1-c1ccco1	3.16µM*	-16.7%	-33.9%	-96.5*	7.94µM*	2.67µM*
Cc1ccc(N2C(=O)/C(=C/c3ccc(CN(CCC#N)S(C)(=O)=O)o3)C(=O)NC2=S)cc1	7.94µM*	50.1µM*	50.1µM*	-70.9*	17.8µM*	5.97µM*
COc1ccc(CNCCc2ccccc2F)c(OC)c1C	79.4µM*	?	?	-0.9	17.8µM*	3.4%
N#CCn1c(CCl)nc2ccccc2c1=O	56.2µM*	18.6%	-13.5%	4.4	-16.4%	?
c1ccc(CN2CCNCC2)nc1	35.5µM*	9.8%	70.8µM*	2.4	44.7µM*	-16.6%
COc1ccccc1CN1CCNCC1	.	.	.	-1.0	.	1.0%
COc1ccc(CCN)cc1O	?	47.2%	.	0.0	-3.4%	-0.4%
CC(C)(O)C1O[C@H]2CC[C@@]3(C)[C@@](O)(CC[C@H]4Cc5c([nH]c6ccccc56)[C@@]43C)C2=CC1=O (some centres undefined)	-35.7%[59 µM]	.	.	.	.	.
COc1cc([C@@H]2c3cc4c(cc3[C@H](O)[C@H]3COC(=O)[C@@H]23)OCO4)cc(OC)c1OC	.	72.5%	.	.	-18.4%	.
CCCOc1ccc(C(=O)CCC(=O)NNC(=O)c2ccncc2)cc1	55.8%	28.7%	5.5%	5.6	-5.9%	-0.9%
O=C(Nc1ccc(F)c(Cl)c1)N(Cc1ccc2c(c1)OCO2)C1CCN(Cc2ccccc2)CC1	?	-21.8%	?	.	?	.
COc1ccc(N2C(=O)CC(N3CCC(n4c(=O)[nH]c5ccccc54)CC3)C2=O)cc1 (centres undefined)	39.8µM*	56.1%	3.0%	.	-5.8%	-5.7%

Bioassay records as filed in PubChem.
